Experimental findings from PubChem BioAssay AID588334 (Broad Institute, 2011) are described below.

The structures appear in SMILES notation. About 2,300 (0.77%) of roughly 300,000 compounds were called active. The full list was thinned out, with actives kept by preference. A number with no mark means an inactive call.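 The calls were made as follows: active = mean activation of at least 80% with every replicate also reaching 80%; inconclusive = mean reaches 80% but some replicate falls short; inactive = the rest.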

The assay is described as follows: activators of MITF-driven TRPM1 promoter reporter, primary screen, cell-based, SK-MEL-5, luciferase, single point (AID 588334).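 Also: 0% = neutral control wells and 100% = parthenolide positive control wells.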 To be noted: SK-MEL-5 TRPM1-promoter luciferase, 24 h; at 12.5 µM; hits give high values; % of positive control, neutral wells = 0.
Regarding `CC(C#N)OC(=O)c1cccnc1SCC(=O)Nc1ccc2c(c1)OCO2` (centres undefined), the activation is -11.6%.
Under `CC[C@]12c3[nH]c4ccc(Cl)cc4c3CCN1C(=O)[C@@H](CC(=O)NCCCOC)C[C@@H]2C(=O)N1CCN(C(=O)C2CC2)CC1` stands -3.13%; under `COc1ccc(/C=C2/CCCc3ccccc3C2=O)cc1`, 39.3%; under `S=C(c1ccc(-c2ccccc2)o1)N1CCCCC1`, 99.8% (active).
As for `CC(=O)c1ccc(NC(=O)CSc2nc3ccccc3c(=O)n2CCCN2CCOCC2)cc1`, the activation was 14.6%.
Turning to `COc1ccc(CNCCCn2cnc3c(OCc4ccccc4)ncnc32)cc1`, the activation is 7.28%.
Under `O=C(O)c1ccc(N/N=C/c2ccc3ncccc3c2)cc1` stands -58.9%; under `COc1cccc(/C=N/Nc2ccc(Cl)nn2)c1`, 93.6% (active).
Under `O=C(COC(=O)c1cccs1)NCc1cccs1` stands 3.86%.
On to `COc1ccc([C@H]2CC(=O)C=C(/C=C/c3ccccc3)C2)cc1`, for which the activation was 84.7% (active).
Take `O=c1ccn([C@@H]2O[C@H](CNS(=O)(=O)c3cc4ccccc4s3)[C@@H](O)[C@H]2O)c(=O)[nH]1`: the activation is -4.34%.
Regarding `NC(=O)C1CCN(C(=O)c2cc(S(=O)(=O)N3CCN(c4ccccc4)CC3)ccc2Cl)CC1`, the activation is -3.4%.
`CSc1ncnc2c1ncn2CC(=O)C1CCC2C3CCC4=CC(=O)CCC4(C)C3CCC12C` (centres undefined): the activation was -44.7%.
As to `C=CC[C@H](CC(=O)N(CCO)Cc1ccccc1)C(=O)N[C@@H](COC(=O)[C@@H](CC=C)Cc1ccc(F)cc1)Cc1ccccc1`, the activation is 8.2%.
With `COc1ccc(/C=N/Nc2nc3ccccc3o2)cc1OC` the figure was 56.1%; with `O=C(Cc1ccc(Cl)cc1)NCc1nc(-c2ccccc2)no1`, 14.2%.
`CC(=O)OCC1(O)CC23CCC4c5ccoc5CCC4(C)C2CCC1C3` (centres undefined): the activation is -8.62%.
Under `NC(=O)c1ccc(N2CCCC2)nc1` stands -7.45%.
Take `FC(F)(F)c1ccc(-c2cccc3c2C2CC3CCN2Cc2ccccc2)cc1` (centres undefined): the activation was -0.65%.
Under `Cc1cc(C)c2nc(NC(=O)C3CCCO3)sc2c1` (centres undefined) stands 81.4% (active).
Consider `Cc1ccc(C(=O)Oc2coc(CSc3nnc(NC(=O)c4cccs4)s3)cc2=O)cc1C`, for which the activation was 0.796%.
As to `CN(C(=O)c1cccc(NC(=O)Cc2ccc(NC(=O)C3CCCN(C(=O)C4CCCC4)C3)cc2)c1)C1CCC1` (centres undefined), the activation is -9.98%.
Under `COc1cccc(/C=N\Nc2nncc(-c3ccccc3)n2)c1` stands 27.3%; under `Cc1ccc(NN=C2C(=O)OC(C)(C)OC2=O)c(C)c1`, 120% (active); under `Cc1cccc(C)c1NC(=O)CNC(=O)c1ccc2c(c1)OCCO2`, 4.28%.
In the case of `c1ccc(-c2nnc(SCc3nc4ccccc4[nH]3)o2)cc1`, the activation is -11.4%.
Under `CCCCNc1c(-c2ccc(OC)c(Sc3ccc(OC)cc3)c2)nc2ccc(Cl)cn12` stands 4.02%.
Consider `CC[C@@H](C)[C@@H]1CN([C@@H](C)CN2CCC[C@H]2CN2C(N)=NC[C@H]2C(C)C)C(=N)N1CCc1ccc(Cl)c(Cl)c1`, for which the activation was 5.32%.
With `Cc1nc2cc(NCc3cccs3)ccc2n1C` the figure was 90.7% (active).
Under `CC(C)(C)OC(=O)N1CCC(C(=O)Nc2cccc(C(=O)NCCc3ccccc3)c2)CC1` stands 0.242%; under `CC(C(=O)N1CCc2ccccc21)N(C)CC(=O)Nc1ccc(F)cc1` (centres undefined), 13.5%; under `O=C1CC[C@@H]2CC3(C[C@@H]4CCN1[C@H]24)Nc1cc([N+](=O)[O-])ccc1NC3=NC1CCCCC1` (some centres undefined), 3.73%.
With `CCCOc1ccc(C(=O)NCCc2ccccc2)cc1`, the activation was -2.06%.
With `O=C(Nc1ccn(CCCNCc2ccc3[nH]ccc3c2)c(=O)n1)OCc1ccccc1` the figure was -4.16%; with `Cn1c(SCc2c(F)cccc2Cl)nnc1-c1cnccn1`, 90.4% (active).
With `COc1ccc(CCC(=O)Nc2ccc(Cl)c(S(=O)(=O)N3CCOCC3)c2)cc1OC` the figure was -5.06%.
With `Cc1occc1C(=O)Nc1nnc(-c2ccncc2)s1` the figure was 23%; with `O=C1COc2c1ccc(O)c2O`, 1.19%.
With `COc1cc(O)c2c(=O)c3c(O)c(O)ccc3oc2c1OC`, the activation is 2.79%.
Regarding `Cc1nn(-c2ccccc2)c2c1C(c1cccc([N+](=O)[O-])c1)N(c1ccccc1)C(=O)N2` (centres undefined), the activation was -8.33%.
Under `Cc1nc2cc(NC(=O)Nc3cccc(F)c3)ccc2n1C` stands 12.9%.
Under `O=C(CNC(=O)c1cc(S(=O)(=O)N2CCOCC2)ccc1N1CCCC1)Nc1ccc(F)c(F)c1` stands -3.17%.
Under `O=C(NC1=NCCS1)c1ccc(Cl)s1` stands 121% (active); under `COc1ccccc1N(CC(=O)Nc1c(C)n(C)n(-c2ccccc2)c1=O)S(=O)(=O)c1ccccc1`, -1.77%; under `CC(=O)c1sc(NC(=O)CCCOc2ccccc2C)nc1C`, -1.04%.
On to `CC(C)(C)C(=O)c1cnc(Nc2ccccc2)s1`, for which the activation was 124% (active).
On to `Cc1ccc(Cn2c(C)c3cnn(CC(=O)NCCN4CCOCC4)c(=O)c3c2C)cc1`, for which the activation was -2.1%.
Under `CS(=O)(=O)N1CCc2nc(-c3ccccc3)sc2C1` stands 92.1% (active); under `COc1ccc(CNC(=O)COC(=O)C2=Cc3ccccc3OC2)cc1`, -1.47%.
Regarding `COc1ccc2nc(N3CCN(C(=O)c4ccc([N+](=O)[O-])o4)CC3)sc2c1`, the activation is -66.4%.
In the case of `O=C(NCCC1=CCCCC1)C1CCN(Cc2cnn(-c3ccccc3)c2-n2cccc2)CC1`, the activation is 11.4%.
On to `C=C(C)C(=O)Nc1cccc(C(C)=O)c1`, for which the activation was 5.72%.
As for `CCOc1cccc(C(=O)Nc2nnc(-c3cccs3)s2)c1`, the activation is 25.8%.
With `CC1C(C)N(C(=O)CCl)c2ccccc2N1C(=O)CCl` (centres undefined) the figure was -89.8%; with `CCC(=O)Oc1cccc(C(=O)Nc2ccc(-c3nnc(-c4ccco4)o3)cc2)c1`, 85.5% (active); with `COc1ccccc1-c1nnc2n1N=C(c1ccc(OC(F)F)c(OCC3CC3)c1)CS2`, 3.16%.
With `COc1ccc(Nc2ncnc3sc(C)cc23)cc1` the figure was 68.5%; with `COCCNC(=O)Cn1cc(C(=O)c2cccs2)c2ccccc21`, 7.95%.
As to `Cc1cc(NC(=O)c2ccc(F)cc2)ccc1NC(=O)c1ccco1`, the activation was 10.4%.
Turning to `COc1cc(OC)cc(-c2c(C#Cc3ccsc3)c3cc(-c4ccc(SC)cc4)ccc3n2C)c1`, the activation is 6.54%.
As to `O=C(CSc1ccc(-c2ccco2)nn1)Nc1cccc(F)c1`, the activation is 13.2%.
Under `Cc1cccnc1CC(C)NC(=O)c1cc(COc2cncc(Cl)c2)on1` (centres undefined) stands 51.4%; under `Cc1ccc(-c2noc(C3CCCN(C(=O)c4cccc(Cl)c4)C3)n2)o1` (centres undefined), 102% (active).
Consider `CC[C@]12c3[nH]c4cc(CCC(=O)N(C)C)ccc4c3CCN1C(=O)[C@@H](CC(=O)NCC13CC4CC(CC(C4)C1)C3)C[C@@H]2C(=O)N1CCN(C(=O)C2CC2)CC1`, for which the activation is 5.19%.
As to `Cc1cc([N+](=O)[O-])ccc1NS(=O)(=O)c1ccccc1`, the activation was 6.15%.
For the compound `O=C(NCCc1ccccc1)c1ccc2c(c1)N(Cc1ccccc1)CCS2`, the activation is 39.9%.
Under `CN(C)c1ccc(CSc2ccccc2)cc1` stands 106% (active).
Turning to `C=CCOC(=O)N1CCC2CC1c1cc(-c3ccc(OC)cc3)ccc12` (centres undefined), the activation is -2.99%.
Under `COc1ccc(NC(=O)/C(N=Nc2cccc(S(=O)(=O)Nc3ccc(SC(F)F)cc3)c2)=C(\C)O)cc1` stands -7.51%; under `CCCN(CCC)S(=O)(=O)c1cc2c(cc1Br)CCN2C(=O)CC`, 3.88%; under `COc1ccc(-c2noc(CCCC(=O)NC3CCCC3)n2)cc1OC`, 4.98%.
Under `COc1ccc2c(c1)C(=O)CC(c1ccccc1)O2` (centres undefined) stands 54.8%; under `CC(=O)Nc1cccc(-c2csc(Nc3cccc(C)n3)n2)c1`, 137% (active).
Turning to `O=C(NCc1ccccc1)c1cccc(NC(=O)C2CCCCC2)c1`, the activation was -5.07%.
Under `CCOC(=O)c1nc(Nc2ccc(C(=O)OC)cc2)c2ccccc2n1` stands 8.95%.
As for `O=C(CSc1nnc(-c2ccco2)n1-c1ccccc1)NCCc1ccccc1`, the activation is -10.2%.
With `FC(F)(F)c1cccc(Nc2ncnc3ccccc23)c1` the figure was 0.633%; with `CCCCN(C(=O)c1cccc(N2C(=O)c3ccccc3C2=O)c1)c1c(N)n(CCCC)c(=O)[nH]c1=O`, -1.35%; with `CC(=NNC(=O)c1ccncc1)c1ccc(Cl)c(Cl)c1`, 4.45%.
For `CSc1ccccc1OCc1cc(C(=O)N(C)CCc2c(C)n[nH]c2C)no1`, the activation is 1.76%.
Turning to `Cc1cc(/C=C2/SC(=O)N(CC(=O)OC(C)C)C2=O)c(C)n1C`, the activation was 97.9% (active).
For the compound `COc1ccc(NC(=S)N2CCCC(CO)C2)c(OC)c1` (centres undefined), the activation was -5.46%.
Regarding `COC(=O)c1ccc(CNC(=O)Cn2cc(C)c(=O)[nH]c2=O)cc1`, the activation was 2.68%.
Regarding `O=C(NNc1ncnc2c1cnn2-c1ccccc1)c1ccco1`, the activation was 2.51%.
Under `Cc1ccc(S(=O)(=O)N2CCN(C(=O)CN3C(=O)NC(C)(c4ccc(Cl)cc4)C3=O)CC2)c(C)c1` (centres undefined) stands 3.72%; under `Cc1ccc(C(=O)Nc2nnc(-c3cccs3)s2)cc1C`, 87.8% (active); under `CCC1([N+](=O)[O-])COC(c2ccc(C)cc2)OC1` (centres undefined), 1.68%.
With `CCN(CC)S(=O)(=O)c1cccc(NC(=O)c2ccc(S(=O)(=O)N3CCCC3)cc2)c1`, the activation is -10.8%.
Take `COc1ccc(-c2nnc(SCc3cccnc3)o2)cc1`: the activation was 72%.
In the case of `Cc1cccc(OC(=O)c2sc3ncn(C)c(=O)c3c2C)c1`, the activation is 93.6% (active).
On to `COC(=O)c1ccc(NC(=O)Nc2ccc(C)cc2)cc1`, for which the activation was 25.4%.
With `Nc1c(C(=O)Nc2ccc3c(c2)OCCO3)nnn1Cc1ccccc1` the figure was 81.1% (active); with `O=C(/C=C/c1ccc(Cl)cc1)Nc1ccc(S(=O)(=O)Nc2ncccn2)cc1`, -11.3%.
Consider `Cc1cccc(NC(=O)c2ccc(S(=O)(=O)N(C)c3ccccc3)cc2)n1`, for which the activation is 1.38%.
